The values that follow come from PubChem BioAssay (NCATS).

Calls of active or inactive are those of the source. Calls follow the shape of the full dose curve.

The assay in a line: qHTS drug screen for cell cycle checkpoint inhibitors in PARPi-resistant BRCA-mutant ovarian cancer cell lines. (AID 1963452). The conditions noted are these: PEO1/OlaR viability, CellTiter-Glo luminescence, 96 h, stronger effect = lower value. In outline: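 PEO1, PEO4 and PEO1/OlaR ovarian cancer cells, 600 per well, exposed 96 h at 37C to a dilution series. Viability read by CellTiter-Glo luminescence, normalized to DMSO and empty wells; activity summarized as Z-AUC.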
For orientation: Quantitative high-throughput screening tests each substance at several concentrations.

Setting [1] is: measured here: PEO1 parental Z-AUC.

Take `Cc1cc(C(C)Nc2ccccc2)c2nc(N3CCOCC3)cc(=O)n2c1` (stereo unspecified): the Z-AUC is 0.744 (inactive). Also, the Z-AUC under setting [1] was 1.25. Besides, under “measured here: PEO4 Z-AUC”, the Z-AUC is 1.25.
With `O=[N+]([O-])c1ccc(Nc2ccccc2-c2ccccc2)c2nonc12`, the Z-AUC is 0.186 (inactive). Also, the Z-AUC under setting [1] stood at 0.785. For the same compound, under “measured here: PEO4 Z-AUC”, the Z-AUC was found to be 0.946.
Regarding `CNC(=O)c1cc(COc2nnc(Nc3ccc(Cl)cc3)c3ccoc23)ccn1`, the Z-AUC was 0.731 (inactive). Further, under setting [1], the Z-AUC was found to be 0.432. Where the note is “measured here: PEO4 Z-AUC”, the Z-AUC was 0.337.
For the compound `NCc1c[nH]c(=S)n1[C@H]1CCc2c(F)cc(F)cc2C1`, the Z-AUC is -0.555 (inactive). Under setting [1], the Z-AUC is -0.422. Further, the Z-AUC (measured here: PEO4 Z-AUC) is -0.786.
In the case of `COc1ccc2c(c1)c(C1=C(c3c[nH]c4ccccc34)C(=O)NC1=O)cn2CCCN(C)C`, the Z-AUC was -1.63 (inactive). Besides, under setting [1], the Z-AUC was -0.951. Further, under “measured here: PEO4 Z-AUC”, the Z-AUC was -1.4.
Regarding `COC(=O)Nc1ccc(-c2nc(N3CCOCC3)c3cnn(C4CCN(C(=O)OC)CC4)c3n2)cc1`, the Z-AUC is 0.0604 (inactive). Besides, under setting [1], the Z-AUC was -0.0911. Further, where the note is “measured here: PEO4 Z-AUC”, the Z-AUC is -0.355.
In the case of `CNC(=O)c1c(-c2ccc(F)cc2)oc2cc(N(CCO)S(C)(=O)=O)c(C3CC3)cc12`, the Z-AUC is 0.51 (inactive). In addition, under setting [1], the Z-AUC amounted to 0.436. Also, where the note is “measured here: PEO4 Z-AUC”, the Z-AUC came to 0.532.
On to `Fc1ccc(CNc2ncnc3ccc(F)cc23)cc1`, for which the Z-AUC was -0.894 (inactive). Moreover, the Z-AUC under setting [1] was -1.29. In addition, under “measured here: PEO4 Z-AUC”, the Z-AUC was -1.17.
For `CC(C)(OCc1nn(Cc2ccccc2)c2ccccc12)C(=O)O`, the Z-AUC was 1.03 (inactive). Moreover, the Z-AUC under setting [1] came out at 1.11. Where the note is “measured here: PEO4 Z-AUC”, the Z-AUC is 1.54.
The like results for `Cc1ccc(S(=O)(=O)Nc2nc3ccccc3nc2Nc2ccc3nsnc3c2)cc1` were, in that order, -0.8 (inactive), -0.564 and -0.705.
As for `C=CC(=O)Nc1cccc(Sc2nc(Nc3ccc(N4CCN(C)CC4)cc3)ncc2Cl)c1`, the Z-AUC was -0.713 (inactive). Under setting [1], the Z-AUC is 0.0484. For the same compound, the Z-AUC (measured here: PEO4 Z-AUC) is 0.0662.
On to `O=C1C(c2c(O)[nH]c3ccccc23)=Nc2ccccc21`, for which the Z-AUC was 0.207 (inactive). Under setting [1], the Z-AUC worked out at 0.824. Also, for the setting “measured here: PEO4 Z-AUC”, the Z-AUC amounted to 0.396.
On the same counts, the results for `O=C(O)C1=CC(O)C(O)[C@H](O)C1` (stereo partly specified) are 1.17 (inactive), 1.52 and 1.23.
With `CC(C)Oc1cc(Nc2nc(N[C@@H](C)c3ccc(F)cn3)ncc2Cl)[nH]n1`, the Z-AUC is -1.59 (inactive). The Z-AUC under setting [1] was -1.36. In addition, the Z-AUC (measured here: PEO4 Z-AUC) was -0.661.
As for `O=C(O)c1ccc(O)c2ncc(N3CCOCC3)cc12`, the Z-AUC was -0.152 (inactive). Also, under setting [1], the Z-AUC is -0.649. Also, for the setting “measured here: PEO4 Z-AUC”, the Z-AUC was -0.698.
As for `Cc1ccc(S(=O)(=O)OCC(=O)Nc2ccc(C(=O)O)c(O)c2)cc1`, the Z-AUC is 1.67 (inactive). Besides, under setting [1], the Z-AUC is 1.37. Besides, the Z-AUC (measured here: PEO4 Z-AUC) came out at 1.35.
On to `CNC1CCC(N(Cc2cccc(-c3ccncc3)c2)C(=O)c2sc3ccccc3c2Cl)CC1` (stereo unspecified), for which the Z-AUC was 0.143 (inactive). The Z-AUC under setting [1] was determined as 0.312. The Z-AUC (measured here: PEO4 Z-AUC) came out at 0.329.
With `COc1cc2nccc(Oc3ccc(NC(=O)Nc4ccc(F)cc4F)c(F)c3)c2cc1OC`, the Z-AUC is 0.868 (inactive). Also, under setting [1], the Z-AUC stood at 0.566. For the same compound, the Z-AUC (measured here: PEO4 Z-AUC) amounted to 0.26.
The like results for `Cc1cnc(Nc2cccc(CN3CCOCC3)c2)nc1Nc1cccc(S(=O)(=O)NC(C)(C)C)c1` were, in that order, -1.13 (inactive), -0.892 and -1.26.
In the case of `Cc1cnc(-c2cc(N3CCN(C(=O)CCS(C)(=O)=O)CC3)ncc2Cl)c(C)c1`, the Z-AUC is 0.449 (inactive). Also, the Z-AUC under setting [1] came to 1.67. Further, the Z-AUC (measured here: PEO4 Z-AUC) stood at 1.63.
The like results for `O=C(Nc1cccc(Cl)c1)Nc1ncc(CCNc2ncnc3ccsc23)s1` were, in that order, -0.664 (inactive), -1.1 and -1.17.
Turning to `CC1CNc2c(cccc2S(=O)(=O)N[C@@H](CCCN=C(N)N)C(=O)N2CC[C@@H](C)C[C@@H]2C(=O)O)C1` (stereo partly specified), the Z-AUC is 1.14 (inactive). Under setting [1], the Z-AUC is 0.686. For the same compound, for the setting “measured here: PEO4 Z-AUC”, the Z-AUC was 1.06.
For the compound `CC(C)(O)CC(=O)NCCn1ccc2ncnc(Nc3ccc(Oc4cccc(C(F)(F)F)c4)c(Cl)c3)c21`, the Z-AUC was 0.0129 (inactive). The Z-AUC under setting [1] was -0.0981. Moreover, the Z-AUC (measured here: PEO4 Z-AUC) was -0.515.
As for `C[C@@]1(c2cc(-c3cncnc3)c(F)cc2F)CCSC(N)=N1`, the Z-AUC is 0.854 (inactive). The Z-AUC under setting [1] is 0.822. Where the note is “measured here: PEO4 Z-AUC”, the Z-AUC came out at 0.652.
`Cc1ccc(C2=Nc3ccc(Cl)cc3OC2)cc1`: the Z-AUC is 1.28 (inactive). For the same compound, under setting [1], the Z-AUC is 0.878. Also, the Z-AUC (measured here: PEO4 Z-AUC) is 0.727.
With `CC(C)[C@H](O)C(=O)N[C@@H](C)C(=O)N[C@@H]1C(=O)N(C)CCc2ccccc21`, the Z-AUC was -0.413 (inactive). In addition, the Z-AUC under setting [1] is -0.342. Where the note is “measured here: PEO4 Z-AUC”, the Z-AUC was -0.336.
The like results for `CC1=C[C@@H]2[C@@H]([C@@H](O)C[C@@]3(C)[C@H]2C[C@@H](C)[C@]3(O)C(=O)CO)[C@@]2(C)Cc3cnn(-c4ccccc4)c3C=C12` were, in that order, -1.56 (inactive), -0.109 and -1.25.
Regarding `CC(=O)Nc1cccc(-n2c(=O)n(C3CC3)c(=O)c3c(Nc4ccc(I)cc4F)n(C)c(=O)c(C)c32)c1`, the Z-AUC is -0.972 (inactive). Further, under setting [1], the Z-AUC was -1.33. In addition, for the setting “measured here: PEO4 Z-AUC”, the Z-AUC is -1.07.
Regarding `COc1cc(F)c(C(C)C)cc1-c1ccc(C(F)(F)F)cc1CN1C(=O)O[C@H](c2cc(C(F)(F)F)cc(C(F)(F)F)c2)[C@@H]1C`, the Z-AUC was 0.469 (inactive). Besides, under setting [1], the Z-AUC was found to be 0.239. Also, the Z-AUC (measured here: PEO4 Z-AUC) is 0.327.
`NC1(C(=O)N[C@@H](CCO)c2ccc(Cl)cc2)CCN(c2ncnc3[nH]ccc23)CC1`: the Z-AUC was -0.465 (inactive). Moreover, under setting [1], the Z-AUC came out at 0.588. Also, under “measured here: PEO4 Z-AUC”, the Z-AUC came to 0.532.
For the compound `CCC(=O)NCC[C@@H]1CCc2ccc3c(c21)CCO3`, the Z-AUC is -0.993 (inactive). Further, the Z-AUC under setting [1] stood at 1.01. The Z-AUC (measured here: PEO4 Z-AUC) came to 0.501.
As for `CN(C)CC[C@H](CSc1ccccc1)Nc1ccc(S(=O)(=O)NC(=O)c2ccc(N3CCN(Cc4ccccc4-c4ccc(Cl)cc4)CC3)cc2)cc1[N+](=O)[O-]`, the Z-AUC was -0.74 (inactive). In addition, the Z-AUC under setting [1] came to 0.0363. Also, for the setting “measured here: PEO4 Z-AUC”, the Z-AUC is -1.54.
